Laboratory results as given in PubChem BioAssay AID1159580 (chemical genetic matrix, 2015).
Where “and” joins values, the source holds several entries; their conditions need not be identical. Identical values can stand only once. Among all 5,500 compounds or so, about 2,000 (36%) were called active. Another 18% or so got no clear call; they are omitted. Cut-off read from the data, not from the text of the source: active = normalized growth mostly below about 0.91 (no sharp cut-off); inconclusive = no clear call, values can overlap the other calls; inactive = mostly above about 0.92. The list shows a part of the results.

Test: chemical genetic growth profiling, strain panel (AID 1159580);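 note: tested at 20 µM; growth read once vehicle control cultures reached saturation at 30 °C; 1 = growth at the plate median or of vehicle wells; lower values mean less growth of the strain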
Details: S. cerevisiae deletion strains, growth OD

Measured: normalized growth

CC(=O)O[C@H]1C[C@@H](OC(C)=O)C(C)(C)C2CC(=O)[C@]3(C)C(CC[C@@]4(C)[C@H](C(=O)O)OC(=O)C5OC543)[C@]21C (stereo partly specified)
inactive: locus YAL021C, strain ccr4, active compounds read low 0.96 | locus YAL026C, strain drs2, active compounds read low 0.98 | locus YAL030W, strain snc1, active compounds read low 1.02 | locus YBL061C, strain skt5, active compounds read low 0.995 | locus YBR009C, strain hhf1, active compounds read low 0.988 | locus YBR021W, strain FUR4, active compounds read low 1.03 | locus YBR023C, strain chs3, active compounds read low 1.01 | locus YBR171W, strain sec66, active compounds read low 0.984 | locus YBR229C, strain ROT2, active compounds read low 0.964 | locus YBR231C, strain swc5, active compounds read low 0.988 | locus YBR279W, strain paf1, active compounds read low 1.01 | locus YCL011C, strain gbp2, active compounds read low 0.982 | locus YCL016C, strain dcc1, active compounds read low 0.974 | locus YCL029C, strain bik1, active compounds read low 0.979 | locus YCL061C, strain MRC1, active compounds read low 0.987 | locus YCL069W, strain vba3, active compounds read low 0.991 | locus YCR088W, strain abp1, active compounds read low 1 | locus YDL005C, strain med2, active compounds read low 0.966 | locus YDL035C, strain GPR1, active compounds read low 0.977 | locus YDL040C, strain nat1, active compounds read low 0.995 | locus YDL074C, strain BRE1, active compounds read low 1.04 | locus YDL101C, strain DUN1, active compounds read low 0.991 | locus YDL134C, strain PPH21, active compounds read low 1.05 | locus YDL185W, strain tfp1, active compounds read low 0.965 | locus YDL192W, strain arf1, active compounds read low 0.968 | locus YDR001C, strain nth1, active compounds read low 0.994 | locus YDR069C, strain doa4, active compounds read low 0.994 | locus YDR101C, strain arx1, active compounds read low 0.983 | locus YDR137W, strain rgp1, active compounds read low 0.991 | locus YDR159W, strain sac3, active compounds read low 1.03 | locus YDR162C, strain NBP2, active compounds read low 1.01 | locus YDR195W, strain ref2 0.936 | locus YDR297W, strain sur2, active compounds read low 0.993 | locus YDR318W, strain mcm21, active compounds read low 0.987 | locus YDR334W, strain swr1, active compounds read low 0.976 | locus YDR335W, strain msn5, active compounds read low 0.987 | locus YDR388W, active compounds read low 0.989 | locus YDR392W, strain spt3, active compounds read low 1 | locus YDR502C, strain sam2, active compounds read low 1.02 | locus YEL003W, strain gim4, active compounds read low 0.994 | locus YEL037C, strain rad23, active compounds read low 0.995 | locus YEL061C, strain CIN8 (second series), active compounds read low 0.993 | locus YEL061C, strain CIN8, active compounds read low 0.979 | locus YER015W, strain faa2, active compounds read low 0.987 | locus YER016W, strain bim1, active compounds read low 0.987 | locus YER110C, active compounds read low 0.979 | locus YER111C, strain swi4, active compounds read low 0.987 | locus YER155C, strain BEM2 (second series), active compounds read low 0.992 | locus YER155C, strain BEM2, active compounds read low 0.996 | locus YER167W, strain BCK2, active compounds read low 0.988 | locus YFR010W, strain ubp6, active compounds read low 1.02 | locus YGL078C, strain dbp3, active compounds read low 1.02 | locus YGL086W, strain mad1, active compounds read low 1 | locus YGL167C, strain pmr1, active compounds read low 0.993 | locus YGL173C, strain kem1, active compounds read low 0.997 | locus YGL227W, strain vid30, active compounds read low 0.993 | locus YGL240W, strain doc1, active compounds read low 0.974 | locus YGL248W, strain PDE1, active compounds read low 1.01 | locus YGL253W, strain hxk2, active compounds read low 0.988 | locus YGR135W, strain pre9, active compounds read low 1.06 | locus YGR252W, strain gcn5, active compounds read low 1.07 | locus YHR013C, strain ard1, active compounds read low 0.97 | locus YHR027C, strain rpn1, active compounds read low 0.988 | locus YHR030C, strain SLT2, active compounds read low 0.981 and 1.01 | locus YHR079C, strain IRE1 (second series), active compounds read low 0.983 | locus YHR079C, strain IRE1, active compounds read low 1.03 | locus YHR094C, strain hxt1, active compounds read low 0.992 | locus YHR129C, strain ARP1, active compounds read low 0.987 | locus YHR142W, strain chs7, active compounds read low 0.98 | locus YHR200W, strain rpn10, active compounds read low 1.02 | locus YIL066C, strain RNR3, active compounds read low 0.957 | locus YIL073C, strain SPO22, active compounds read low 0.996 | locus YIL125W, strain kgd1, active compounds read low 0.992 | locus YIR030C, strain dcg1, active compounds read low 0.986 | locus YJL092W, strain hpr5, active compounds read low 0.994 | locus YJL095W, strain BCK1 (second series), active compounds read low 0.983 | locus YJL095W, strain BCK1, active compounds read low 1.08 and 1.01 | locus YJL115W, strain asf1, active compounds read low 0.978 | locus YJL129C, strain trk1, active compounds read low 0.987 | locus YJL134W, strain LCB3, active compounds read low 0.978 | locus YJL154C, strain vps35, active compounds read low 0.978 | locus YJL164C, strain tpk1, active compounds read low 1.02 | locus YJL166W, strain qcr8, active compounds read low 0.977 | locus YJL168C, strain set2, active compounds read low 0.996 | locus YJL187C, strain SWE1 (second series), active compounds read low 1.01 | locus YJL187C, strain SWE1, active compounds read low 0.984
